# Assay results reported in PubChem BioAssay (NCATS).
# Records with an inconclusive call do not appear. Where a call stands in place of a potency, no number is given. Activity calls are given as the source filed them. Calls follow the shape of the dose curve; as a rule, active = well fitted curve in the direction sought with a large enough effect; inconclusive = small, poorly fitted or top-dose-only effect, or another doubt; inactive = no such curve, though single readings can be large; an effect the other way counts as inactive or inconclusive.
# What was measured:
# [1] = target: Chromobox protein homolog 1 (Homo sapiens) (UniProt P83916); assay: qHTS Validation Assay for Inhibitors of HP1-beta Chromodomain Interactions with Methylated Histone Tails (AID 488953);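 also: loss of AlphaScreen luminescence from HP1-beta binding biotinylated H3K9me3 peptide; series mostly up to about 110 µM; nearly all actives have a fitted effect of over 50% in size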
# Sequence of Chromobox protein homolog 1 (Homo sapiens) (P83916 whole entry, looked up): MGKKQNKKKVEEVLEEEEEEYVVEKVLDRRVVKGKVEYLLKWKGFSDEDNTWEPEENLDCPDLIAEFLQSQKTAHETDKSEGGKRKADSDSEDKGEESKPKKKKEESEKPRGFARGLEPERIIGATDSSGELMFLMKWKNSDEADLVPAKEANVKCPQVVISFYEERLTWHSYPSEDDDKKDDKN
# Outline: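 50 nM HP1-beta + 50 nM biotin-H3(1-18)K9me3, PBS pH 7.4, 0.01% Tween-20, 30 min RT; compound added, 30 min RT; AlphaScreen beads 10 ug/mL final, 30 min dark; luminescence read.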
# [2] = target: D(1A) dopamine receptor (Homo sapiens) (UniProt P21728); assay: HTS Assay for Allosteric Agonists of the Human D1 Dopamine Receptor: Primary Screen for Agonists (AID 488981)
# Sequence of D(1A) dopamine receptor (Homo sapiens) (P21728 whole entry, looked up): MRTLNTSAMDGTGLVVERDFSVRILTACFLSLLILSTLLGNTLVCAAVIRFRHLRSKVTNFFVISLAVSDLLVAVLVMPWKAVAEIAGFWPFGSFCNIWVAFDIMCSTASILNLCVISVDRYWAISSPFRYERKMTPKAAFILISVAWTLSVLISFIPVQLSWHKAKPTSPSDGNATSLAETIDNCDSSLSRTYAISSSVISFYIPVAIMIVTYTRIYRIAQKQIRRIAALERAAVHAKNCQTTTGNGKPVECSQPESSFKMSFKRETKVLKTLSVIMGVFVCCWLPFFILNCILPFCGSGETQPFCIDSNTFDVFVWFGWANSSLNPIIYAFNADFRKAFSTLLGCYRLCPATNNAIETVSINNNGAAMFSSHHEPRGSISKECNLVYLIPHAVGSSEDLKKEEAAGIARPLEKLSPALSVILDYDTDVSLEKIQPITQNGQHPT
# Outline: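 Tetracycline-induced HEK293 Trex D1 cells with forced coupling to calcium, loaded with no-wash calcium dye; kinetic fluorescence read 180 s after compound addition for agonism, then a further 180 s after an EC20 dopamine challenge for potentiation.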
# [3] = qHTS for Inhibitors of ATXN expression: Validation (AID 588378); also: potency is read from the fitted curve at half-maximal effect; nearly all actives have a fitted effect of over 75% in size
# Outline: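 Cells: HEK293-ATXN2-FFLuc, phenol-red free DMEM, 2 h attachment. Compound pin-transfer, 24 h, 37 degrees C, 5% CO2. CellTiter-Fluor 30 min, Ex405/Em525; Bright-Glo 5 min, luminescence 2 s exposure.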
smiles,measurement,setting,value
CNCC[C@H](Oc1ccc(C(F)(F)F)cc1)c1ccccc1,Potency,[1],inactive
same,outcome,[2],inactive
same,Potency,[3],14.1 µM (active)
